From PubChem BioAssay
MCF10A rereplic: inducers of DNA re-replication in MCF 10A breast cells; Potency, µM (highest dose often 46.1 µM), inactives show top-dose activity, positive = re-replication, usual class: activators; MCF 10A DNA re-replication, Hoechst nuclear intensity, 48 h; 350,000 tested, 2.9% active; AID 624296; note: % of control where 0% means no effect; nearly all actives have a fitted effect of over 50% in size
KB-3-1 tox: kills parental KB-3-1 adenocarcinoma cells. AID 1347075. KB-3-1 viability, CellTiter-Glo ATP luminescence, 72 h. Potency, µM (titrated, usually from 46.1 µM), actives largely listed as cytotoxic. 400,000 tested, 1.4% active; note: % is set by controls: 0 for no effect and ±100 for the full control effect; nearly all actives have a fitted effect of over 60% in size
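Here the drug-naive KB-3-1 line serves as comparator for MDR sub-line selectivity; cells received compound titrations, 72 h at 37 °C, then CellTiter-Glo readout.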
ELG1 DNA repair: blocks ELG1-dependent DNA repair in HEK293T cells | HEK293T ELG1-luciferase reporter, luminescence, 16 h; DNA damage induced by 5-fluorouridine | Potency, µM (series often up to 46.1 µM), for inactives: top-dose activity change, negative = inhibition, most hits filed as inhibitors | 330,000 tested, 2.3% active; note: % is set by controls: 0 for no effect and ±100 for the full control effect; nearly all actives have a fitted effect of over 55% in size
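5-Fluorouridine DNA damage + compound/DMSO, 2,000 cells/well, 16 h, 37 °C/5% CO2. ONE-Glo, 30 min RT, luminescence. Readout = decrease in reporter signal.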
SW480 rereplic: DNA re-replication induction in SW480 cells | SW480 DNA re-replication, Hoechst DNA content imaging, 48 h | Potency, µM (doses to about 46.1 µM), for the others: top-dose re-replication activation, usual class: activators | 340,000 tested, 1.8% active | AID 624297; note: % of control where 0% means no effect; nearly all actives have a fitted effect of over 55% in size
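First, 250 cells per well were seeded. Next, compound or vehicle (23 nL) was pinned in, plates sat 48 hr at 37 C. Finally Hoechst was added for 40 min before fluorescence scanning.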
KB-V1 cytotox: kills drug-selected multidrug resistant KB-V1 cells | 400,000 tested, 3.4% active | KB-V1 MDR cells viability, CellTiter-Glo, 72 h | Potency, µM (doses to about 46.1 µM), usual class: cytotoxic | AID 1347076; note: % is set by controls: 0 for no effect and ±100 for the full control effect; nearly all actives have a fitted effect of over 60% in size
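KB-V1 MDR subline cells in DMEM (phenol-red free, 10% FBS) exposed to compounds in qHTS concentration series for 72 h at 37 degrees C. Viability read by CellTiter-Glo luminescence; concentration-effect curves fitted after normalization and correction.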
Numbers without * were called inactive; i = inactive; ? = inconclusive; · = no result given; [ ] = remark or other dose. Rows were chosen to be rich in hits. Some 8.1% of all compounds tested hit in one or more screens of this group. Calls come from the whole dose curve; as a rule, active = well fitted curve in the direction sought with a large enough effect; inconclusive = small, poorly fitted or top-dose-only effect, or another doubt; inactive = no such curve, though single readings can be large; an effect the other way counts as inactive or inconclusive. Potency is the fitted concentration of half-maximal effect.

SMILES	MCF10A rereplic	KB-3-1 tox	ELG1 DNA repair	SW480 rereplic	KB-V1 cytotox
CCCCN1CC(COCc2ccccc2)Oc2cccc(F)c2S1(=O)=O (centres undefined)	-6.3%	i	·	9.9%	i
Cc1cc(C(=O)N/N=C/c2ccc(-c3cccc(Cl)c3Cl)o2)n[nH]1	?	i	?	9.3%	i
c1ccc2c(c1)ncn2CCOCCOCCn1cnc2ccccc21	4.5%	i	-10.0%	1.8%	i
COc1ccc(CNC(=O)C2CCCN(Cc3nc(-c4cccc(C)c4)oc3C)C2)cc1 (centres undefined)	18.0%	i	?	-0.9%	i
CC(=O)Nc1nnc(COc2ccc(Cl)cc2)s1	0.8%	i	?	-0.3%	i
Cc1oc2ccccc2c1-c1cn2c(n1)SCC2	8.2%	i	18.5%	4.2%	?
COc1cc(Nc2c3ccccc3nc3ccccc23)cc(OC)c1OC	?	?	-27.2%	23.1µM*	?
O=C(CCNS(=O)(=O)c1ccccc1F)N1CCN(Cc2ccccc2)CC1	-0.5%	i	13.0%	0.9%	i
CCC1(CC)C(=O)NC(=S)N=C1N	-0.6%	i	·	-8.0%	i
NS(=O)(=O)c1ccc(NC(=S)NCc2cccs2)cc1	2.0%	i	9.1%	-2.0%	i
CCN1CCc2nc3sc(C(=O)N4CCc5ccccc5C4)c(N)c3cc2C1	18.4µM*	i	7.8%	3.2%	?
CC(C)OCCCNC(=O)c1c(N)n(/N=C/c2ccccn2)c2nc3ccccc3nc12	4.11µM*	i	7.31µM*	20.6µM*	?
Cc1nc(=S)c2ccccc2[nH]1	-1.3%	i	?	-6.0%	i
C[C@@]12C(=O)Nc3ccccc3C(=O)N1[C@H]1c3cc(Cl)ccc3OC[C@@H]1[C@@H]2c1ccccc1	7.31µM*	?	?	?	?
COc1ccc(N2CCc3c(C)nc4c(OC)cc(OC)cc4c32)c(OC)c1	25.9µM*	?	?	?	?
COCCCn1c(SCC(=O)NCc2ccco2)nc2sc3c(c2c1=O)CCC3	7.7%	i	?	-13.0%	i
Cc1cc(-c2cc(C)c(N)cc2C)c(C)cc1N	126.7%	i	·	18.4µM*	i
Nc1nc(-c2ccc(-n3nncc3-c3ccco3)cc2)cs1	23.1µM*	i	?	20.8%	i
COc1ccc(OC)c(NC(=O)Cc2nn(C)c(=O)c3ccccc23)c1	15.4%	i	?	-1.4%	?
Cc1nc2c(ccc3nc(NC(=O)Cc4cccc5ccccc45)sc32)s1	?	i	5.17µM*	11.8%	i
F[B-](F)(F)c1cc2cc(Br)ccc2s1	-4.6%	i	·	17.4%	i
COC(=O)c1ccc(Nc2nc(-c3ccc(C)cc3)nc3ccccc23)cc1	·	i	·	·	?
COc1ccccc1C(=O)Nc1ccnn1C1CCN(Cc2cc(C)c(C)cc2C)CC1	?	·	23.1µM*	?	·
Cc1cccc(NC(=O)c2nc(-c3ccccc3)n(-c3ccccc3)n2)c1C	17.3%	?	?	-1.2%	i
CC1=NN(C(=O)c2cccc(Cn3nc(C)c([N+](=O)[O-])c3C)c2)C(O)(C(F)(F)F)C1 (centres undefined)	5.8µM*	i	-0.6%	?	?
SMILES	MCF10A rereplic	KB-3-1 tox	ELG1 DNA repair	SW480 rereplic	KB-V1 cytotox
CCCCCOc1ccc(Br)cc1CSC(=N)N	?	11.6µM*	?	?	9.2µM*
COc1ccccc1CNC(=O)COC(=O)c1ccc(C(=O)c2ccccc2)cc1	9.0%	i	5.4%	1.3%	i
COCc1nnc(NC(=O)c2ccc(S(=O)(=O)N3CCCc4ccccc43)cc2)o1	16.4µM*	?	16.4µM*	?	?
O=C(c1ccc(COc2ccccc2Br)o1)N1N=C(C(F)F)CC1(O)C(F)F (centres undefined)	?	i	-24.9%	-51.2%	23.1µM*
CCC(C)NC(=O)c1c(N)n(/N=C/c2ccccn2)c2nc3ccccc3nc12 (centres undefined)	?	i	?	16.4µM*	20.6µM*
O=C(O)CCCC(=O)N1CCN(c2nc(-c3ccccc3)c3ccccc3n2)CC1	5.7%	i	0.4%	?	i
Cc1cc(C(=O)N2CCN(c3ccc([N+](=O)[O-])cc3)CC2)c(C)o1	3.66µM*	i	-13.8%	4.11µM*	i
Cc1cccc(-n2ncc3c(NCc4ccccn4)ncnc32)c1	7.0%	i	?	-1.1%	i
CCN1/C(=C/C=C/c2sc3ccccc3[n+]2CC)Sc2ccccc21	-6.0%	16.4µM*	?	-7.9%	?
CC(=O)c1cc2c(cc1NC(=O)C1CC1)OCO2	-1.3%	i	-11.6%	-6.1%	i
Cc1cc(N/N=C/c2c(O)ccc3ccccc23)nc(-c2ccccc2O)n1	3.26µM*	?	23.1µM*	13µM*	?
COCCn1c(=N)c(C(=O)NCCc2ccccc2)cc2c(=O)n3cccc(C)c3nc21	?	i	·	1.84µM*	i
Cc1c(C#N)c(O)n(CCO)c(=O)c1N=Nc1ccc2c(c1)COC2=O	?	i	0.2%	12.3%	i
Cc1ccc(-c2nc(Nc3ccc(N4CCOCC4)cc3)c3ccccc3n2)cc1	?	i	23.1µM*	-14.0%	i
O=C(NCCc1ccccc1)c1coc(=O)c(Br)c1	?	?	?	10.3µM*	?
CN1CCN(c2ccc(CNS(=O)(=O)c3ccc(F)cc3Cl)cc2)CC1	9.8%	i	-5.0%	-3.9%	i
O=C(CSc1nnc(-c2ccc3c(c2)OCO3)o1)Nc1ncc(Cl)cc1Cl	13µM*	i	?	?	?
CCOc1ccc(CNC(=O)c2ccc3nc(N4CCOCC4)sc3c2)cc1	2.1%	i	-2.8%	2.6%	i
Cc1ccc2nc(-c3ccc(NC(=O)Cc4cccs4)cc3)[nH]c2c1	?	i	?	?	i
CC(=O)Nc1ccccc1C(=O)C(=O)Nc1cccc(F)c1	-0.1%	i	·	3.4%	i
Cc1cc2oc3c(c(=O)c2cc1C)C(c1cccc(Br)c1)N(Cc1ccco1)C3=O (centres undefined)	10µM*	i	0.631µM*	-18.7%	i
CC1(C)Oc2ccc3ccc(=O)oc3c2/C(=C/NC2CCCCC2)C1=O	14.6µM*	i	?	?	?
CC(=O)Oc1ccc2oc(/C=C/N(C)C)c([N+](=O)[O-])c2c1	-1.7%	i	?	-6.8%	i
CCOc1cc(/C=N/NC(=O)C(O)(c2ccccc2)c2ccccc2)ccc1OC(=O)c1ccco1	-1.5%	i	·	6.4%	i
N=c1c(S(=O)(=O)c2ccc(Cl)cc2)cc2c(=O)n3ccccc3nc2n1Cc1ccco1	?	?	-18.7%	5.17µM*	i
CC(=O)c1cccc(NS(=O)(=O)c2ccc3[nH]c4c(c3c2)CCCCC4)c1	·	?	·	·	i
Cc1ccc(-c2cc(C(=O)Nc3cc(C)on3)c3ccccc3n2)cc1	11.6%	i	-0.4%	?	i
